Laboratory results: the emibetuzumab library of Makowski et al. (2022)
The other results are listed elsewhere or left out. How many sequences the whole screen found active is unknown.

B1: VH:VL chains; a variant is named by its letters at X, in order (parent)
chain 1: QVQLVQSGAEVKKPGASVKVSCKASGYTFTDYXMHWVRQAPGQGLEWMGXVNPNXXXTTYNQKFEGRVTMTTDTSTSTAYMELRSLRSDDTAVYYCARXNXLDXWGQGTTVTVSS
chain 2: DIQMTQSPSSLSASVGDRVTITCSVSSSVSSIYLHWYQQKPGKAPKLLIYSTSNLASGVPSRFSGSGSGTDFTLTISSLQPEDFATYYCQVYSGYPLTFGGGTKVEIK

Variants of: B1
Assay: yeast display scFab, FACS + sequencing
Settings: with MET
How it was run: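 Heavy-chain CDR mutant scFab yeast surface library, enriched by two magnetic rounds on HGFR-Fc-coated Protein A beads and then by FACS. Cells were labelled with 1 nM HGFR-Fc in PBSB with 1% milk and anti-Myc for 3 h at room temperature, and the top 50% antigen-positive cells were gated. Round-3 sorted and input populations were deep sequenced in two replicates. Antigen binding call: positive if a sequence occurred in both antigen-positive samples, negative if it occurred only in input.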

Variant	antigen binding call
SEGTSAVF	no binding
DTKAASSS	no binding
DKERGDLV	no binding
DTRTAYGF	no binding
YRAKSSSS	binds
YRAEGSSS	binds
VKGRADVF	no binding
YRGGDDLY	no binding
DRGGDDWY	no binding
YAGGDFAY	no binding
ARGKASSY	no binding
YRAGGSSY	binds
YRGGDSSY	binds
DRGGDDVY	no binding
DREEGSSY	no binding
YRGGDSAY	binds
DRREGYGA	no binding
DTTRDDSD	no binding
VTTKSDWV	no binding
AGKGGFAY	no binding
VEARNDWA chain 1 M81I	no binding
FRRGGAWD	binds
YETKGDWD	no binding
YRRRGAWD	binds

Variant	antigen binding call
YRRGGAWD	binds
VETKGDWD	no binding
AETKGDWD	binds
DTEGGSAS	no binding
DEGGTAVV	no binding
DGARNAAA	no binding
DEGGTAGV	no binding
DEGGTDLD	no binding
DATEDDSA	no binding
YRRRGDWY	binds
YTRGADWY	no binding
YTKRGDWD	no binding
YRRRGDWD	binds
FRRRGDWY	no binding
YRGKGAWS	binds
YRGKGSWS	binds
DEEASSWA	no binding
DTGTGDVA	no binding
VRARGVVA	no binding
VEAGDAVA	no binding
VTAGDDVA	no binding
VRRGDSVA	binds
VKRGDDVA	no binding
VRRGDFWA	no binding

Variant	antigen binding call
VRAGDSVA	binds
VRAGGSVA	binds
VRAGDDGA	no binding
VRAGDAGA	binds
VEAGDDGA	no binding
VRATGSVY	no binding
VGGRADGF	no binding
SKTKSDGA	no binding
DAGGAAGD	no binding
ATTKSAVA	no binding
FRAEGSVA	binds
VRAEGSVA	binds
VRRASSVA	binds
VKAGDDVA	no binding
YKAGDSVA	binds
VTRGADAV	no binding
SGAGDYSD	no binding
VAEKGFGA	no binding
VEAGDSSA	no binding
VRAGGFGA	binds
VTGGDSSA	no binding
VRGTGFGA	no binding
VRAGDSSA	binds
VKTGGDVF	no binding

Variant	antigen binding call
YRGAGAGA	binds
VAGAGAGA	no binding
YRGAGYAA	no binding
YRGASAAA	binds
YRGAGAAA	binds
AGGGNDVV	no binding
FEERNSLD	no binding
FKKGSSLD	binds
FKRGSSLD	binds
FKKGSSGV	binds
FKEGNSLD	no binding
FKRRSSGD	binds
FKRRSFGS	no binding
FKARDSGD	no binding
SEGADAGD	no binding
SEGGDAWV	no binding
FKKEGYGD	no binding
FKKGSSGD	binds
FKKGSVGD	no binding
FKKGSSWD	binds
VGGGNDLA chain 1 R87K	no binding
FRAGSAWS	binds
FRAGGAWS	binds
DAAKNDAV	no binding

Variant	antigen binding call
DGGKNDGV	no binding
VEGGADVF	no binding
DTGGGDLA	no binding
VEEEGSVS	no binding
YARAGSVS	no binding
YKRGSSVS	binds
YRRGSSVS	binds
VRRGSSVS	binds
YRRGGSVS	binds
DTGTGDGV	no binding
YRRGGAVS	binds
DTKAAAVV	no binding
DRRGDSLV	no binding
DRAGDDWV	no binding
SRAGDYLV	no binding
FRAGDYLV	binds
ARAGDYLV	no binding
DRAGDSLV	binds
DRAGDYLV	binds
VRAGDYLV	no binding
DRAGDYLY	no binding
SAREGDWV	no binding
SAARDAVA	no binding
FAGGGDVY	no binding

Variant	antigen binding call
VRTEDDVF	no binding
FRGRGFSV	no binding
FRGGASSD	binds
FKGTDSSD	no binding
FRGRGAWD	binds
FRGRGASV	binds
FRGRGSSD	binds
FKGKSSSD	no binding
DAKEGDVV	no binding
VEGGGAGV	no binding
DAGGADGV	no binding
FAGRGYSD	no binding
FRGRGASD	binds
FRKGDASD	no binding
DGGKNAVA	no binding
VAGTGASD	no binding
FRTRSSLA	binds
FRGRSSLA	binds
VEGEDAGA	no binding
YTRGGSGA	no binding
FRRGSSGA	binds
YRRGGSGA	binds
YRRGSSGA	binds
DAKEGSSA	no binding

Variant	antigen binding call
DGGKNDVV	no binding
VEGTSAGD	no binding
YTTRGAGA	no binding
VRTRGDGA	no binding
YRTRGAGA	binds
FRTRDAAA	binds
YRTRSAAA	binds
FTTRGAVA	no binding
FRTRGAAA	binds
FRGRDYAA	no binding
FRTRGVGA	no binding
SEARSDAS	no binding
DKEGGDVD	no binding
DATGGDGS	no binding
SKGRSDAV	no binding
SETGNVWF	no binding
YRTRGAWA	binds
YRTRGAAA	binds
YATRGAAA	no binding
VRTRGYLA	no binding
YRTRGALA	binds
VTGTGAVY	no binding
YKRGGSGD	binds
DGRGNSGD	no binding

Variant	antigen binding call
YKRGSSGD	binds
YEGTGSGD	no binding
VGRGNSGD	no binding
YGRGNSGD	binds
YKRRNSGD	no binding
STGGGDGV	no binding
STAGSASD	no binding
YRRGGSLS	binds
DARGGSLS	no binding
YEGTGSLS	no binding
YRRGSALS	binds
YRRGSSLS	binds
VKGASDGA	no binding
VTRGASGA	no binding
YKEKGDGA	no binding
VTRGDSGA	no binding
YKRGSSGA	binds
VKRGSSGA	binds
YKRGSFGA	no binding
YKRGSDGA	binds
DAGGGSSD	no binding
SETTDAGV	no binding
STKRSFWA	no binding
YRGESAVD	binds

Variant	antigen binding call
YRGTGSVD	binds
YKGKDSVD	no binding
YRGEASVD	binds
VTGTGSVD	no binding
DTGTGSVD	no binding
YRGKDSVD	binds
DAEKDSGA	no binding
VTKESAAV	no binding
YRGKSSVD	binds
YRTKAAVD	binds
YGGKNSVD	no binding
DEGGTSVD	no binding
YRGGTSVD	binds
YRGKASVD	binds
VTGTSDVA	no binding
VTGGDDWF	no binding
DREGDYLY	no binding
YTGGDSVA	no binding
YTGGDSVD	binds
YRGKAAVD	binds
YAGAAAVD	no binding
VTGGDSVD	no binding
